CHX counter – Cycloheximide Counterscreen for Small Molecule Inhibitors of Shiga Toxin. max response, %. 12% of 300,000 active. cell reporter, cycloheximide protein synthesis inhibition counterscreen; in the data active = max response mostly above about 13%, no sharp cut-off; inactive = mostly below about 14%; note: read at 38.3 µM for the half of the compounds with a filed dose; 0% is about no effect
HCV inh – qHTS Assay for Inhibitors of Hepatitis C Virus (HCV); Huh7.5.1 HCVcc-Cre infection, luciferase reporter, 44 h; AID 651820, 2012; 3.4% of 340,000 active; Potency, µM (highest dose often 41.8 µM), for inactives: at the highest dose activity change, negative = inhibition, actives largely listed as inhibitors; note: potency is the fitted concentration of half-maximal effect; % is set by controls: 0 for no effect and ±100 for the full control effect
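Luciferase read-out (15 sec integration) after a 15 min room-temperature substrate step quantifies HCVcc-Cre infection. Cells, 1,000 per well, had compound added 4 h post-plating, then virus at ~0.5 moi, and were cultured 44 h.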
Pf growth 48h – Primary qHTS for delayed death inhibitors of the malarial parasite plastid, 48 hour incubation. P. falciparum luciferase growth in erythrocytes, 48 h. Potency, µM (highest dose often 28.7 µM), without a hit: at the top dose activity change, negative = inhibition, most hits filed as inhibitors. 5.9% of 310,000 active. AID 504832, 2011; note: potency is the fitted concentration of half-maximal effect; % is set by controls: 0 for no effect and ±100 for the full control effect
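Luciferase-expressing parasites in RBCs, 2% Hct / 0.1% parasitemia final; RPMI 1640 + 0.5% Albumax; 37 C, 5% CO2, one generation; luminescence read-out, lower signal = inhibition.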
AMA1 RON2 block – qHTS for Inhibitors of AMA1-RON; Towards Development of Antimalarial Drug Lead: Primary Screen | Potency, µM (top dose mostly 58.2 µM), for the others: at the highest dose activity change, negative = inhibition, hits mostly inhibitors | 0.2% of 360,000 active | AlphaScreen AMA1-biotinylated RON2 peptide binding | AID 720542, 2013 | Plasmodium falciparum AMA1 (3D7) - RON2 peptide interaction;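 note: potency is the fitted concentration of half-maximal effect; 0% = vehicle wells and -100% = peptide control; nearly all actives have a fitted effect of over 45% in size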
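AMA1 (3D7) with his tag at 25 nM final met compounds first, then biotinylated RON2 peptide at 25 nM; detection used donor plus acceptor beads, 10 µg/mL apiece, read by AlphaScreen after 30 min at room temperature.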
Pf growth 96h – Primary qHTS for delayed death inhibitors of the malarial parasite plastid, 96 hour incubation | 6.9% of 320,000 active | Potency, µM (highest dose often 28.7 µM), for the others: at the highest dose activity change, negative = inhibition, usual class: inhibitors | P. falciparum luciferase reporter growth, 96 h | AID 504834, 2011; note: potency is the fitted concentration of half-maximal effect; % is set by controls: 0 for no effect and ±100 for the full control effect
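Cell-based qHTS: luciferase-tagged P. falciparum in erythrocytes (2% hematocrit, 0.05% parasitemia final) incubated with compounds for 96 hours, 37 C, 5% CO2; luciferase detection reagent then added and luminescence measured.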
Shiga inhibitor – A qHTS for Small Molecule Inhibitors of Shiga Toxin; Vero cells, Shiga toxin protein synthesis inhibition reporter; inhibition, % at 38.7 µM; 9.2% of 290,000 active; AID 2315, 2010; in the data active = inhibition mostly above about 28%, no sharp cut-off; inactive = mostly below about 43%; note: 0% is about no effect
The depositor's hits bear a star; i = inactive; ? = inconclusive; · = not tested or not shown; [ ] = remark or other dose. Compounds with a hit are over-represented: about 21% of the library has one in this group of screens. Unless noted, calls come from the whole dose curve; as a rule, active = well fitted curve in the direction sought with a large enough effect; inconclusive = small, poorly fitted or top-dose-only effect, or another doubt; inactive = no such curve, though single readings can be large; an effect the other way counts as inactive or inconclusive.

SMILES	CHX counter	HCV inh	Pf growth 48h	AMA1 RON2 block	Pf growth 96h	Shiga inhibitor
COc1ccc(CNC(=O)c2cccc(N(C)C)c2)cc1	1	-13%	17%	0%	1.9µM*	15
CC(=O)Nc1ccc(OCc2ccc3c(c2)OCO3)cc1	46*	-6%	65%	1%	0%	167*
CCOC(=O)C1(C)CCCN(C(=O)c2ccc(OC(F)F)cc2)C1 (configuration not stated)	·	·	·	1%	·	·
COC(=O)[C@H]1[C@@H](C)N(CCc2cc(OC)c(OC)c(OC)c2)C(=O)N[C@H]1c1ccccc1	·	22µM*	·	-2%	·	·
COc1cccc(-c2nn(C)c3sc(C(=O)NCc4ccc5c(c4)OCO5)cc23)c1	-2	14µM*	·	-14%	28%	-10
CC1=C(C(=O)OCc2ccccc2)C(c2ccc(C(C)(C)C)cc2)NC(=O)N1CCCCCC(=O)O (configuration not stated)	-4	-2%[8.37 µM]	?	-14%	?	4
COc1ccc(C)cc1Nc1n[n+](-c2ccccc2)c(-c2c(Cl)cccc2Cl)s1	3	-24%[8.37 µM]	10µM*	?	7.4µM*	12
CCOC(=O)N1CCN(/[N+]([O-])=N/Oc2ccc([N+](=O)[O-])cc2[N+](=O)[O-])CC1	6	·	·	·	·	1
Cc1cc(-c2nn(-c3ccccc3F)cc2CN2CCC(C(N)=O)CC2)c(C)s1	8	7%	-2%	-7%	8.3µM*	-11
COc1ccc(N(CC(=O)Nc2ccccc2C(=O)NCC(C)C)S(C)(=O)=O)cc1	1	1%	-13%	10%	-6%	3
O=[N+]([O-])c1cccc(N/N=C/c2cc([N+](=O)[O-])ccc2O)c1	28*	-19%	-13%	-1%	3%	49*
NS(=O)(=O)c1ccc(Nc2nc(-c3ccc(O)cc3O)cs2)cc1	-2	-22%	·	9%	30%	-16
CCCCC(=O)Nc1cccc(NC(=O)c2ccc(Br)cc2)c1	2	?	15%	4%	130%	-8
CCC(C)NC(=O)c1cc2c(=O)n3ccccc3nc2s1 (configuration not stated)	35*	?	40%	10%	?	32*
CC(C)(C)c1ccc(NC(=O)COc2ccc(-n3ccnc3)cc2)cc1	36*	5µM*	?	-14%	·	49*
CCC1(C)N=C(c2ccc3c(c2)OCO3)CC(c2ccccc2O)N1 (configuration not stated)	44*	?	4.7µM*	-3%	·	66*
CC(C)Sc1nc2c(c(=O)n(C)c(=O)n2C)n1C	5	19%	13%	8%	0%	-5
CC(=O)Nc1ccc(N2C(C(C)=O)=NN(c3ccc(Cl)cc3)C2c2sccc2C)cc1 (configuration not stated)	1	?	9.3µM*	-6%	?	17
CCN(CC)S(=O)(=O)c1ccccc1/C=N\O	29*	-6%	70%	5%	-7%	46
CCN(CC(=O)Nc1ccc(OC)cc1)CC(=O)Nc1cccc(S(=O)(=O)N2CCOCC2)c1	·	·	·	50%	·	·
Cc1nn(C)c(C(=O)N/N=C/c2cc3c(cc2Br)OCO3)c1Br	-2	8%	?	6%	?	-4
CC(=O)Nc1ccc(S(=O)(=O)N(C)c2ccc(OCCOc3ccccc3F)cc2)cc1	·	10µM*	·	3%	·	·
Cc1cc2oc(=O)cc(COC(=O)c3n[nH]c4ccccc34)c2cc1C	15	-5%	18%	-4%	·	18
CCOc1ccc(NC(=O)C(C)Sc2nnnn2C)cc1 (configuration not stated)	11*	8%	21%	-4%	?	15
O=C1CSC(c2ccc([N+](=O)[O-])cc2)N1Cc1ccccc1 (configuration not stated)	-3	0%	-10%	0%	-9%	-5
SMILES	CHX counter	HCV inh	Pf growth 48h	AMA1 RON2 block	Pf growth 96h	Shiga inhibitor
COc1ccc2c(c1)C(C)=CC(C)(C)N2S(=O)(=O)c1ccc(Br)cc1	-3	?	9.3µM*	9%	-11%	15
COC(=O)[C@@]12C[C@@H](CC(=O)NCC3CCCCC3)C(=O)N(Cc3cccc4ccccc34)C1=CCC(C)(C)C2	·	·	·	-7%	·	·
Cc1cc(Br)ccc1NC(=O)CN(C)Cc1cccs1	28	-17%	?	4%	3%	48*
CC(C)CC(COCc1cccc(C(F)(F)F)c1)N1CCN(C(=O)c2cccc(C(F)(F)F)c2)CCC1=O (configuration not stated)	-5	?	?	1%	15µM*	-12
S=C1SC2(CCCCCC2)NC2=C1CCCCC2	·	·	·	3%	·	·
C1=C[C@H]2CCCN3CC[C@@H]([C@@H]2[C@]32CO2)[C@H]1CCOCc1ccccc1	·	·	·	-2%	·	·
COC(=O)c1ccccc1NC(=O)C1CCN(C(=O)c2ccc(OC)cc2)CC1	-3	4%	0%	3%	12µM*	-20
COC(=O)Cn1nnc2c(cnn2-c2ccccc2)c1=O	25*	-2%	20%	3%	64%	53
Cc1cc(-c2nnc(CCC(=O)N(C)C(C)c3cccs3)o2)no1 (configuration not stated)	48*	0%	15%	1%	2%	77*
CCN1C(=NCCCCO)N[C@@H](c2cccc(C(F)(F)F)c2)C(C(=O)OC)=C1C	-2	-9%	?	-2%	?	-2
Cc1cccc(OCC(O)Cn2c(=N)n(CCN3CCCCC3)c3ccccc32)c1 (configuration not stated)	8	7.1µM*	2.9µM*	14%	2.6µM*	-7
CC(C)([CH2][Sn]([CH2]C(C)(C)c1ccccc1)([CH2]C(C)(C)c1ccccc1)[O][Sn]([CH2]C(C)(C)c1ccccc1)([CH2]C(C)(C)c1ccccc1)[CH2]C(C)(C)c1ccccc1)c1ccccc1	-16	·	·	·	·	-20
COC(=O)c1[nH]c2ccccc2c1NC(=O)CN1CCN(c2cccc(Cl)c2)CC1	12	?	3.3µM*	-4%	4%	-5
Cc1ccc(/C=N/NC(=O)c2cccc([N+](=O)[O-])c2)o1	14	36%	26%	23%	?	-7
O=[N+]([O-])c1ccc(NN=Cc2ccc(O)cc2O)nc1	·	?	·	45%	·	·
Oc1ccccc1/C=N/NC(=S)NC1CC2CCC1C2 (configuration not stated)	32*	?	3.7µM*	40%	1.3µM*	45*
CC1CCN(C(=O)COC(=O)C2CCN(S(=O)(=O)c3ccc4c(c3)OCCO4)CC2)CC1	·	11%	-16%	11%	7%	·
CC(C)Cc1nnc(NC(=O)CCC(=O)NCCc2ccc(Cl)cc2)s1	-3	-3%	-3%	-1%	29%	2
c1ccc(-c2ccc(CN3CCN(c4ncccn4)CC3)cc2)cc1	7	6%	56%	?	·	36

Compound activity deposited in PubChem by National Center for Advancing Translational Sciences (NCATS).
